# KDM5B inhibitor = inhibitors of human KDM5B histone demethylase | Q9UGL1 | KDM5B demethylase, FDH-coupled NADH fluorescence (FDH is formaldehyde dehydrogenase) | Potency, µM (series often up to 57.7 µM), hits mostly inhibitors | hit rate 2.6% among 220,000 | AID 1347165; active means well fitted inhibition curve with a large enough effect; further: 0% is about no effect; nearly all actives have a fitted effect of over 70% in size
# Target sequence (Q9UGL1 whole entry, looked up): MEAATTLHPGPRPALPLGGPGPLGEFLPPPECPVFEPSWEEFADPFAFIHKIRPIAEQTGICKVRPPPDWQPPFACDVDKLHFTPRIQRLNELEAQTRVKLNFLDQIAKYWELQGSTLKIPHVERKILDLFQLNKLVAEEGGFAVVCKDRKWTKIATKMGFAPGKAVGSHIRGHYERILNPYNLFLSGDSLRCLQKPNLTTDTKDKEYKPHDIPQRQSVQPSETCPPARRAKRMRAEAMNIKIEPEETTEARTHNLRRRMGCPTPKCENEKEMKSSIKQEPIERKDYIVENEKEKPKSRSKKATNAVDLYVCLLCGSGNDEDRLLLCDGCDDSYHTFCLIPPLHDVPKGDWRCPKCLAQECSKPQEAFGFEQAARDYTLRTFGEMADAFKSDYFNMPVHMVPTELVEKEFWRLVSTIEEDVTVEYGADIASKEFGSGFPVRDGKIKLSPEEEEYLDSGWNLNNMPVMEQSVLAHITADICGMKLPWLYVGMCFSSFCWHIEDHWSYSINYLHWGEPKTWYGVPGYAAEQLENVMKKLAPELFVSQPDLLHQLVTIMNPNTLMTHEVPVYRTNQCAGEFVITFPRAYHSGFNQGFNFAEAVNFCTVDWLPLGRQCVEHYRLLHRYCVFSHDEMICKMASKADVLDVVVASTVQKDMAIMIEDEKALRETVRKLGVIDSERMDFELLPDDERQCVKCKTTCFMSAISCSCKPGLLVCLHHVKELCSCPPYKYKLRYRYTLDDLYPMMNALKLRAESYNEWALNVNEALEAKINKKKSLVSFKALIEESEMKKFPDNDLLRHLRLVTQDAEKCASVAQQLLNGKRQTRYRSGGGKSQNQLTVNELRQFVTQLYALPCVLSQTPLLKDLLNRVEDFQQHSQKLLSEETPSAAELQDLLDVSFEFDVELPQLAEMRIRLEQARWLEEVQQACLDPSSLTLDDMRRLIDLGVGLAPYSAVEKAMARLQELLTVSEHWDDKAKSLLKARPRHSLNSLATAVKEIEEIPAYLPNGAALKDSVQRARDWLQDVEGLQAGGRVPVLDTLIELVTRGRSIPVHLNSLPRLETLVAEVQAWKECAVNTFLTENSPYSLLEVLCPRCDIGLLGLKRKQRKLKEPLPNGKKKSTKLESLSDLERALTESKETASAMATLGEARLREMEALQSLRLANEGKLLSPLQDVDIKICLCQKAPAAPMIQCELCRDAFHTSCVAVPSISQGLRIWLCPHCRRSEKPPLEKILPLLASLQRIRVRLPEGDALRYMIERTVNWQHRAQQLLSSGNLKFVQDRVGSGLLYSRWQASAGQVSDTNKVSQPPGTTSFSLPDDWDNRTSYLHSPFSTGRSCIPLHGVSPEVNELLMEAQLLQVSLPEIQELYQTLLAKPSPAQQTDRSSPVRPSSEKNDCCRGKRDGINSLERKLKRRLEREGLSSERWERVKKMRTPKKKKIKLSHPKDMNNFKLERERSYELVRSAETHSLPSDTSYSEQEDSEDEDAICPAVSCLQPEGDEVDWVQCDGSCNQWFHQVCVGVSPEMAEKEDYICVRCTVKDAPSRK
#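 Measured: NADH fluorescence change, 30 min, RT. System: KDM5BΔAP 200 nM final, H3K4me3 peptide, α-KG, Fe(II), ascorbate, NAD⁺ plus FDH, pH 7.5 HEPES. Compounds: titrated, 10 min pre-incubation with enzyme.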
# Starred values were filed as active, the others as inactive; i = inactive; ! = not active in a repeat. The sample as a whole holds a higher share of hits than the screen did. Potency means the concentration at half of the fitted maximal effect.
SMILES,KDM5B inhibitor
CN1Cc2ccc(NCc3ccccc3)nc2C(C)(C(=O)NC2CCC2)C1 (stereo not given),i
Cc1[nH]c2ccccc2c1C(=O)C(=O)NCCNC(=O)C1CCCC1,i
O=C(NCCc1ccccn1)c1ccc(C2CCCCC2)cc1,i
COc1ccc(C(=O)c2c(N)c(-c3nc4ccccc4[nH]3)c3ccccn23)cc1,i
COc1ccc(OCC2(C)COc3ccc(C(=O)NC4CCC(O)CC4)cc3N2)cc1 (stereo not given),32µM*
COc1ccc(-c2cc3c(=O)n(CCNC(=O)Cc4ccsc4)ccn3n2)cc1,28µM*
COc1ccc(S(=O)(=O)c2c(C)c(C)n(Cc3ccccc3)c2NC(=O)C(C)C)cc1,i
O=C(NCc1ccccc1)c1nc(-c2ccc3[nH]ccc3c2)no1,i
Cn1cnc2c1c(=O)n(CCCSCc1ccccc1)c(=O)n2C,i
Cc1cc(C(=O)N(Cc2ccco2)Cc2cccs2)ccc1-n1cnnn1,i
O=C(NCc1cccs1)c1ccc2c(c1)OCCCO2,i
CC(=O)Nc1cccc(-c2cnc3[nH]cc(CC(=O)N4CCOCC4)c3c2)c1,32µM*
COc1ccc(-c2cnc3[nH]cc(CC(=O)Nc4ccc(C(F)(F)F)cc4)c3c2)cc1,i
COc1cccc(CNC(=O)c2cccc(N3CCCN(Cc4ccc(C)cc4)C3=O)c2)c1,i
COc1ccc(-c2nccn3cc(C(=O)NCCN4CCCCC4)nc23)cc1,20µM*
Cc1ccc(NS(=O)(=O)c2ccc(C(=O)NCC(c3ccccc3)N(C)C)cc2)cc1 (stereo not given),i
COc1ccc(-c2ccc3c(n2)c(=O)ncn3Cc2ccccc2)cn1,i
Cn1ccc(NC(=O)CCc2nnc(-c3ccccc3)o2)n1,i
CCc1ccccc1NC(=O)N1CCC(Oc2ncccc2C(=O)N2CCCCC2)C1 (stereo not given),i
O=C(NCCO)C1CC(=O)N(c2n[nH]c3ccccc23)C1 (stereo not given),i
c1ccc(C2CCN(c3ccc4nnc(-c5ccccn5)n4n3)CC2)cc1,i
COc1ncccc1-c1nc(-c2c(C)noc2C)cc2c1cc(-c1ccccc1)n2C,i
COC(=O)c1cc(OC(=O)c2cccc3ccccc23)cc(C(=O)OC)c1,i
O=C(NCc1n[nH]c(=O)c2ccccc12)c1cc(Cl)ccc1Cl,i
COc1ccc(-c2c(NC(=O)c3ccc([N+](=O)[O-])cc3)oc3ccc(Cl)cc3c2=O)cc1OC,i
SMILES,KDM5B inhibitor
N#Cc1ccccc1COC(=O)c1ccc(C(=O)c2ccccc2)cc1,i
CCCn1cc(CN2CCC(n3nccc3NC(=O)c3ccccc3)CC2)c(C)n1,i
COc1ccccc1-c1cc(-c2ccsc2)c2onc(C)c2n1,28µM*
COCCCNC(=O)C1CCCN(C(=O)Cc2c[nH]c3ccccc23)C1 (stereo not given),i
COc1ccc(-c2c(C)nn3c(-c4ccccc4)cc(-c4ccccc4)nc23)cc1OC,i
c1cnc2nc(-c3ccsc3)[nH]c2c1,32µM*!
CC(=O)Oc1c(-c2ccc(NC(=O)CC(C)C)cc2)c(-c2ccc(F)cc2)nn1-c1ccc(F)cc1,28µM*
Cc1noc(C)c1Cn1cc2c3c(cccc31)[C@H](CC(C)C)N[C@H](C(=O)NCC1CC1)C2,32µM*
Cc1c(OCC(=O)Nc2ccc(Cl)cc2)c(=O)ccn1CCO,i
Cc1cccc(NC(=O)c2cc(C)nc3ccccc23)n1,i
O=C1Cc2c(-c3ccc4ccccc4c3)n[nH]c2CN1CCc1ccncc1,i
CCN(c1ccc2c(c1)OCO2)C1CN(C(=O)OC(C)(C)C)C1,89µM*
Cc1ccc(-c2csc3ncn(CC(=O)c4cc(C)n(C)c4C)c(=O)c23)s1,i
CC(C)CCC(=O)NC1CCN(c2cnn(CC3CC3)c(=O)c2)CC1,i
COc1cccc(C2CC(=O)N(c3ccccc3)C3=C2C(=O)OC3)c1OC (stereo not given),i
O=C(O)CCC(=O)N[C@H]1CO[C@H]2[C@@H]1OC[C@@H]2Nc1nccc(-c2ccco2)n1,32µM*
Cc1cccc(CSC2=NS(=O)(=O)c3ccccc3N2Cc2ccccc2)c1,i
COc1ccc(N(Cc2nc(-c3ccccc3)no2)S(=O)(=O)c2ccc3c(c2)OCCO3)cc1,i
COc1ccc(CN2CCC3(CC2)CC(=O)c2ccccc2O3)cc1,35µM*
Clc1ccc(CSc2nccn2C2CC2)c2ncccc12,i
O=C1N(CCc2ccccc2)CCOC12CCN([S+](=O)([O-])c1cccnc1)CC2,i
Cc1cc(Cl)ccc1OCC(=O)OCC(=O)c1ccc(Cl)cc1,i
CC(C)CCn1nc(C(=O)OC(C)C(=O)N2CCCc3ccccc32)c2ccccc2c1=O (stereo not given),i
CCCS(=O)(=O)N1CC(Oc2ccccc2-c2nc(C3CC3)no2)C1,i
CC(C)(C(=O)NCCc1ccccn1)C1CCOCC1,i
SMILES,KDM5B inhibitor
O=C(O)Cc1ccc(S(=O)(=O)Cc2ccccc2)cc1,i
COc1ccccc1C(=O)N1CCc2nc(C(C)C)nc(-c3ccc(O)cc3)c2C1,i
COc1cccc(-c2cc3c(ccn3C(C)C)c(C(=O)NCc3c(C)cc(C)[nH]c3=O)n2)c1,i
COc1ccc(CCC(=O)C(C#N)C(=O)Nc2cccc(C)c2)cc1 (stereo not given),i
COc1cccc(Nc2ncc(C#N)c(N)n2)c1,i
COC(=O)C(NC(=O)c1ccc(Cl)cc1)(Nc1nc(C2CC2)cs1)C(F)(F)F (stereo not given),i
CC(=O)N1C[C@@H]2CCCN3CCC[C@@H]([C@H]23)[C@H]1CCCC(=O)N(C)C,20µM*
COCc1nc2nccc(-c3ccsc3)n2n1,28µM*
Cc1cc(C)c(CNC(=O)c2nc(-c3cncnc3)cc3c2ccn3C(C)C)c(=O)[nH]1,32µM*
OCCNc1cc(N2CCCC(CO)(Cc3ccccc3F)C2)ncn1 (stereo not given),i
COc1cc(C(C)NC(=O)c2c(C)noc2C)cc(OC)c1OC (stereo not given),i
CC(C)C(=O)N1CCN(C(=O)c2nn(C)c(=O)c3ccccc23)CC1,i
CN1CC(=O)N(C2CCNCC2)Cc2c1ncnc2N1CCC(O)CC1,i
CC(=O)Nc1ccc(CNCCSCc2cccs2)cc1,i
CC(CC(=O)N(C)C1CCN(C)CC1)c1ccc(F)cc1 (stereo not given),i
COc1ccc(OC)c(NC(=O)C2CCc3ncc(-c4ccsc4)n3C2)c1 (stereo not given),i
O=C1CC(=O)CC(c2ccc(F)cc2)C1,i
O=C(c1cn[nH]c1)N1CC2(CN(Cc3cccc(OC(F)(F)F)c3)CC2COc2ccccc2)C1 (stereo not given),i
COc1cc(/C=C(/C#N)c2nc3ccccc3[nH]2)cc2c1OCCO2,i
CCOc1ccc(C(CC(=O)O)NC(=O)c2ccccc2F)cc1 (stereo not given),i
CN(C)CCCOCC1(C)COc2ccc(C(=O)Nc3ccc(F)c(Cl)c3)cc2N1 (stereo not given),28µM*
Cc1ccc(NC(=O)COC(=O)c2cccc(O)c2)c(Br)c1,i
Cc1ccc(NC(=O)N2CCC(N3CC4CC(C3)[C@H]3CCCC(=O)N3C4)CC2)cc1 (stereo not given in full),i
CC(NC(=O)c1cccnc1N(C)C)c1ccc(F)cc1 (stereo not given),i
COc1ccc(-c2noc([C@@H]3CCCN3C(=O)Cc3ccccc3Cl)n2)cc1OC,28µM*
SMILES,KDM5B inhibitor
COc1ccc(OC)c2[nH]c(C(=O)NCCC(=O)Nc3ccc4c(c3)OCCO4)cc12,i
Cc1cccc2nc(C(=O)N3CCn4nc(Cc5ccccc5)cc4C3)cn12,i
Cc1ccccc1-c1cc(-c2cn[nH]c2)c2cncn2c1,i
O=C(NC1CC1)c1cc2cccnn2n1,32µM*
CC1CCCN(S(=O)(=O)NCc2ccnc(N3CCN(c4ccc(F)cc4)CC3)c2)C1 (stereo not given),i
CCCc1nc(C(=O)NC(c2ccc(OC)nc2)C2CC(O)C2)cs1 (stereo not given),i

# Screens from PubChem BioAssay.
